According to PubChem BioAssay (EPA / NIEHS):
Results filed as inconclusive are left out. Calls of active or inactive are those of the source. Rule for the calls: active = hit-call score of the fitted dose curve at least 0.9, where 1 is the maximum; inconclusive = response in the unintended direction; inactive = score below 0.9.

Tests used:
[1] = ATG_XTT_Cytotoxicity: Cytotoxicity Assessment in the Attagene TRANS-FACTORIAL HepG2 Assay (AID 2283584)
In short: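 HepG2 cells transiently transfected with GAL4-UAS multiple reporter units, dosed 24 h; cytotoxicity read by XTT as loss of signal versus DMSO baseline.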

[2] = TOX21_p53_BLA_p2_viability: Viability Assessment in the Tox21 HCT-116 p53 Agonism Beta-lactamase Assay, Phase 2 (AID 2283591);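 note: compound exposure lasted 16 h at 37 °C; actives lower the ATP signal meaning cytotoxicity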
In short: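 HCT-116 p53-bla cells (4000/well) rested 5 h at 37C, then received compounds in DMSO (217-fold dilution) for 16 h at 37C, 5% CO2. After the CCF4 read, CellTiter-Glo was added; ATP luminescence was read after 30 min at room temperature.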

[3] = TOX21_p53_BLA_p4_viability: Viability Assessment in the Tox21 HCT-116 p53 Agonism Beta-lactamase Assay, Phase 4 (AID 2283597);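 note: hits lower the luminescence signal meaning cytotoxicity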
In short: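 HCT-116 p53-bla cells, 4000/well, dosed after 5 h attachment and incubated 16 h at 37 °C, 5% CO2. Viability from CellTiter-Glo ATP luminescence after 30 min at room temperature, taken after the beta-lactamase read; loss of signal indicates cytotoxicity.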

[4] = molecular target: Cellular tumor antigen p53 (Homo sapiens) (UniProt P04637); experiment: TOX21_p53_BLA_p5_ratio: Tox21 HCT-116 p53 Agonism Beta-lactamase Assay, Ratio, Phase 5 (AID 2283599)
Chain of Cellular tumor antigen p53 (Homo sapiens) (P04637 whole entry, looked up): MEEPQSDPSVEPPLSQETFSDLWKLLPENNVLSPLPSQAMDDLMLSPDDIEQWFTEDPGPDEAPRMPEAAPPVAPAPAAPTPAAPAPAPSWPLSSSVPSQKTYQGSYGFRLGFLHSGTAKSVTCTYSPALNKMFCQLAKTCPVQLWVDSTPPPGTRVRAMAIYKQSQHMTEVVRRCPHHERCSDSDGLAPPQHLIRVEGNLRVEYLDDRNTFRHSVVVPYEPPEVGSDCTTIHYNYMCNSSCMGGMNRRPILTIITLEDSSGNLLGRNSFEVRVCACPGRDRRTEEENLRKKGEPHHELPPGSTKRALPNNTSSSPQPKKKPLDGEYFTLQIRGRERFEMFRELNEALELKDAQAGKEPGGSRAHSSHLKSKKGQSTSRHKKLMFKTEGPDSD
In short: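 HCT-116 cells carrying a p53-inducible beta-lactamase reporter were seeded at 4000 cells/well and dosed after 5 h with compound in DMSO (217-fold dilution). After 16 h at 37C, CCF4-AM substrate was added for 2 h, and the 460/530 nm emission ratio was scored as gain-of-signal versus DMSO.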

[5] = TOX21_p53_BLA_p5_viability: Viability Assessment in the Tox21 HCT-116 p53 Agonism Beta-lactamase Assay, Phase 5 (AID 2283600)
In short: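 HCT-116 p53 beta-lactamase reporter cells, 4000/well, were exposed to compound (pin transfer, 217-fold dilution) for 16 hours at 37C. Cellular ATP was read by CellTiter-Glo luminescence after 30 min at room temperature.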

[6] = molecular target: Cellular tumor antigen p53 (Homo sapiens) (UniProt P04637); experiment: TOX21_p53_BLA_p4_ratio: Tox21 HCT-116 p53 Agonism Beta-lactamase Assay, Ratio, Phase 4 (AID 2283601)
In short: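 HCT116 cells carrying an inducible beta-lactamase reporter were plated at 4000 cells/well, rested 5 h, then exposed to compounds in DMSO (217-fold dilution) for 16 h at 37C. CCF4-AM substrate was loaded 2 h at room temperature; 460/530 nm emission ratio scored gain-of-signal versus DMSO.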

[7] = molecular target: Cellular tumor antigen p53 (Homo sapiens) (UniProt P04637); experiment: TOX21_p53_BLA_p2_ratio: Tox21 HCT-116 p53 Agonism Beta-lactamase Assay, Ratio, Phase 2 (AID 2283592)
In short: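 HCT-116 cells with p53-responsive beta-lactamase reporter, 4000 cells/well, preincubated 5 h, then compound in DMSO (217-fold dilution) for 16 h at 37C. CCF4-AM substrate 2 h at room temperature; 460/530 nm emission ratio fitted upward versus DMSO.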

[8] = molecular target: Cellular tumor antigen p53 (Homo sapiens) (UniProt P04637); experiment: TOX21_p53_BLA_p3_ratio: Tox21 HCT-116 p53 Agonism Beta-lactamase Assay, Ratio, Phase 3 (AID 2283596)
In short: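 HCT116 p53-bla cells (4000/well) given compound in DMSO (217-fold dilution) after 5 h, incubated 16 h at 37C. CCF4-AM substrate 2 h at room temperature; 460/530 nm emission ratio, gain fitted against DMSO.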

[9] = TOX21_p53_BLA_p3_viability: Viability Assessment in the Tox21 HCT-116 p53 Agonism Beta-lactamase Assay, Phase 3 (AID 2283593);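 note: cells exposed to compound for 16 h before reading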
In short: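 HCT-116 cells (4000/well) rested 5 h at 37C, then got DMSO compounds by pin tool (217-fold dilution) for 16 h at 37C, 5% CO2. After the bla read, CellTiter-Glo was added and luminescence read at 30 min, room temperature.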

Measured: AC50

COc1ccc(N)cc1
not listed: [7] | [8] | [9]
inactive: all other assays above

Cc1ccccc1OP(=O)(Oc1ccccc1C)Oc1ccccc1C
not listed: [5] | [9]
inactive: all other assays above

CN(C)[C@@H]1C(=O)C(C(N)=O)=C(O)[C@@]2(O)C(=O)C3=C(O)c4c(O)ccc(Cl)c4[C@@](C)(O)[C@H]3C[C@@H]12
inactive: [1] | [2] | [3] | [4] | [5]

N#CCC#N
not listed: [3] | [9]
inactive: all other assays above

CCN(CCO)CCO
inactive: [1] | [2] | [5] | [6]

Nc1ccc(-c2ccccc2)cc1
not listed: [2]
inactive: all other assays above

C[C@H]1C(=O)O[C@@H]2CCN3CC=C(COC(=O)[C@](C)(O)[C@]1(C)O)[C@H]23
not listed: [2] | [3]
inactive: all other assays above

O=C(Cl)OCCOCCOC(=O)Cl
not listed: [3] | [4] | [9]
inactive: all other assays above

BrCCCCBr
inactive: [1] | [2] | [7] | [3]

c1csc(-c2ccc(-c3cccs3)s2)c1
active: [7] 50.2 µM | [8] 41.9 µM | [4] 59.3 µM | [6] 46.1 µM
inactive: [1] | [2]

CCN(N=O)C(N)=O
not listed: [4] | [9]
inactive: all other assays above

CCCCCCCCCCCCCCC(Br)C(=O)O (centres undefined)
inactive: [1] | [2] | [3] | [6]
active: [9] 41.4 µM | [8] 75.3 µM | [5] 70.3 µM

CCOC(=O)CCN(SN(C)C(=O)Oc1cccc2c1OC(C)(C)C2)C(C)C
not listed: [3] | [7] | [9]
inactive: all other assays above

C=CCCl
inactive: [1] | [7] | [9] | [8]
